The structures appear in SMILES notation. Hit rate of the full screen: of about 320,000 compounds, about 740 (0.23%) were called active. Where a call stands in place of a potency, no number is given. Not shown: some 2% with an inconclusive outcome. Calls come from the whole dose curve; as a rule, active = well fitted activation curve with a large enough effect; inconclusive = small, poorly fitted or top-dose-only effect; inactive = no such curve, though single readings can be large or run the other way. Many of the other results were omitted from the sample, so actives are more common in it than they were.
Potency is the fitted concentration of half-maximal effect.

This test in a line: qHTS Assay for Small Molecule Inhibitors of Mitochondrial Division or Activators of Mitochondrial Fusion. Note: nearly all actives have a fitted effect of over 45% in size. The conditions noted are these: S. cerevisiae fusion-defective mutant growth rescue, CellTiterGlo 48 h; series mostly up to 46.1 µM. The source says:
NIH Chemical Genomics Center [NCGC] NIH Molecular Libraries Probe Production centers Network [MLPCN] MLPCN Grant: MH081279-01 Assay Submitter (PI): Jodi M. Nunnari NCGC Assay Overview: The budding yeast S. cerevisiae is a powerful system to study mitochondrial fusion. Unlike other organisms, yeast cells without functional mitochondrial DNA (mtDNA) can be propagated and studied as long as they maintain a mitochondrial compartment and are provided with a fermentable carbon source. When mitochondrial fusion is blocked in yeast, mitochondrial tubules rapidly fragment and division continues unopposed. Under conditions where fusion is compromised in mammalian cells, nearly identical changes in mitochondrial structure have been observed. Thus, these findings indicate that steady state mitochondrial structure in cells is a characteristic and specific indicator of fusion activity. Mounting evidence has pointed to a connection between mitochondrial dynamics and apoptosis in mammalian cells. These studies indicate that in mammalian cells mitochondrial dynamics are more integrated into cellular processes than in yeast cells and have evolved not only to distribute the organelle but also to aid in the regulation of cellular homeostasis. Mitochondrial fusion proteins attenuate apoptosis by inhibiting the release of cytochrome c from mitochondria, in part by controlling cristae structures. Thus, small molecules that inhibit mitochondrial […] may promote apoptosis and potentially act as novel chemotherapeutics and stimulation of apoptosis has become an attractive target of anti-cancer therapies. To identify inhibitors of mitochondrial division, we exploit the growth phenotypes of mitochondrial fusion-defective mutants. The temperature sensitive fusion alleles, such as fzo1-1 and mgm1-5, cause mitochondrial membranes to fragment in cells under non-permissive conditions and cells lose mtDNA, and are unable to grow in the presence of non-fermentable carbon source glycerol. Inhibiting mitochondrial division rescues growth. We have developed and optimized a luminescence cell viability assay in 1536 well format for the identification of inhibitors in the yeast mitochondrial fusion-defective assay.
The yeast glycerol stocks where kindly supplied by the laboratory of Dr. Jodi Nunnari, University of California, Davis. All yeast glycerol stock solutions were stored in single use aliquots at -80C. The CellTiterGlo luminescence reagent, containing luciferase and luciferin, were purchased from Promega, and the reagents were stored according to manufacturer's instructions. The Buffer components for the YPEG yeast growth medium were purchased from Sigma-Aldrich (St. Louis, MO). YPEG growth medium: 1% (w/v) yeast extract, 2% (w/v) Bacto-peptone, 3% Ethanol, 3% glycerol, 0.4mM Tryptophan, 0.36mM Adenine. qHTS Assay Protocol: 1.#Dispense 2.5 ul yeast growth medium per 1536 well plate. 2.#Transfer 23 nl per well of compound to plate. 3.#Dispense 2.5 ul yeast solution at appropriate seeding density per well. 4.#Incubate for 48 hours at 37C. 5.#Dispense 5 ul of CellTiterGlow solution per well. 6.#Incubate at ambient for 10 minutes. 7.#Read using bio-luminescence protocol on Viewlux.
For `O=C1NC(=O)C(CCc2ccccn2)(Cc2cccc(Cl)c2Cl)C(=O)N1c1ccc(Br)cc1` (stereo not given), the Potency was 11.2 µM (active).
In the case of `C=CCN1C(=O)C2(C(C(=O)OCC)=C(N)Oc3c2c(=O)oc2ccccc32)c2ccccc21` (stereo not given), the Potency entry is “inactive”.
In the case of `Clc1ccc2nc3c(c(-c4ccccc4)c2c1)CNCC3`, the Potency entry was “inactive”.
On to `C=CCN1CCC23c4c5ccc(O)c4O[C@H]2C(=O)CC[C@@]3(O)C1C5` (stereo not given in full), for which the Potency entry was “inactive”.
As for `c1ccc2c(c1)[I+]c1ccccc1-2`, the Potency is 0.291 µM (active).
As for `N[C@@H](Cc1c[nH]c2ccccc12)c1nnc(SCc2c(F)cccc2Cl)o1`, the Potency entry is “inactive”.
In the case of `CC1=CC(=Cc2sc3ccccc3[n+]2C)C=C(C)O1`, the Potency result is “inactive”.
`O=C(COc1ccc2ccccc2c1)N1CCN(Cc2ccncc2)CC1`: the Potency entry is “inactive”.
As for `CC(=O)NBr`, the Potency entry was “inactive”.
Consider `Cc1nn(Cc2ccccc2Cl)c(Cl)c1C(=O)OC(C(=O)NC(N)=O)C(C)C` (stereo not given), for which the Potency entry was “inactive”.

Source of the values: PubChem BioAssay AID485298 (National Center for Advancing Translational Sciences (NCATS), 2010).
